Bioassay records (PubChem)
BoNT-A LC inh2 – BoNT A light chain protease inhibition; multiplex microsphere protease substrate cleavage, flow cytometry; inhibition, % at 10 µM; 360,000 tested, 0.17% active; further: plate controls were buffer without enzyme for full effect and enzyme alone for no effect
Mtb FBA inh – inhibits M. tuberculosis FBA enzyme | P9WQA3 | purified M. tuberculosis FBA, fluorescence read-out | inhibition, % at 1 µM | 360,000 tested, 2.3% active | AID 588726; in the data active means inhibition above about 27%;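 further: 0% = vehicle and 100% = reference inhibitor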
Anthrax LF prot – anthrax lethal factor protease inhibition. inhibition, % at 10 µM. 360,000 tested, 0.12% active. multiplex microsphere protease cleavage assay, LF. P15917; further: plate controls were buffer without enzyme for full effect and enzyme alone for no effect
BoNT-F LC inh – blocks Botulinum neurotoxin F light chain protease; inhibition, % at 10 µM; Multiplex microsphere protease cleavage assay, flow cytometry; 360,000 tested, 0.22% active; in the data active means inhibition above about 35%, passing the limit was not always enough; inconclusive means no clear call, values can overlap the other calls; further: plate controls were buffer without enzyme for full effect and enzyme alone for no effect
Bead autofluor – flagged as autofluorescent in microsphere protease counterscreen; compound autofluorescence counterscreen, microsphere flow cytometry; active compounds read high; fluorescence intensity (concentration not given with the values); 360,000 tested, 3.1% active; AID 624483; in the data active means fluorescence intensity above about 16000; inconclusive means no clear call, values can overlap the other calls
GDH-TPI counter – counter-screen for M. tuberculosis FBA inhibitors: GDH-TPI coupled enzymes; GDH-TPI coupled enzyme counterscreen, NADH absorbance; inhibition, % at 4.8 µM; 360,000 tested, 1.2% active; AID 588335; in the data active means inhibition above about 30%;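 further: 0% = DMSO wells and 100% = wells lacking the enzyme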
Active calls of the source: *; ? = inconclusive; / = no result given; + = active, no number. Sampled rows, rich in hits. Any-hit rate of the full collection: about 6.7%. Unless noted, no stated cut-off is given here; in the data, active means inhibition above about 30%; inconclusive means no clear call, values can overlap the other calls; inactive means below that.

SMILES	BoNT-A LC inh2	Mtb FBA inh	Anthrax LF prot	BoNT-F LC inh	Bead autofluor	GDH-TPI counter
COc1ccc(CCN(C)Cc2c(F)cccc2F)cc1OC	?	-1	-2	-2	23473*	8
COc1ccc2nc(NCc3ccc(OC)c(OC)c3OC)sc2c1	/	0	/	/	/	3
O=c1n(S(=O)(=O)c2cccc3cccnc23)c2ccccc2n1S(=O)(=O)c1cccc2cccnc12	7	1	-1	8	20693*	6
Cc1ccc(NS(=O)(=O)c2cccc(C(=O)O)c2)c(C)c1	1	1	3	0	7495	7
Cc1oc(-c2ccccc2)nc1C(=O)OCC(=O)NCc1ccccc1	-2	6	-7	-1	6694	3
Cc1cc(C(=O)N/N=C/C=C/c2ccccc2)c(C)o1	-1	-2	-2	-7	2540	32*
CN1CCN(c2nc3ccccc3nc2NS(=O)(=O)c2ccc(Br)cc2)CC1	0	8	-2	-3	2919	24
Cc1nc(Sc2ccccc2)c(C#N)c(C)c1[N+](=O)[O-]	0	-5	30*	?	3839	-19
CC(C)C(=O)Nc1ccc(-c2nc3cccnc3o2)cc1	1	+	3	-1	4227	35*
CC1Cc2nc(SCC(=O)N3CCCc4ccccc43)n(C)c(=O)c2S1 (stereo not drawn)	0	2	12	0	5731	15
CCN(CC(=O)Nc1c(F)cccc1F)C(=O)c1ccc2ncsc2c1	-181	2	-42	-311	49356*	-4
CCn1c(-c2cc(-c3cccc(OC)c3)nc3ccccc23)n[nH]c1=S	2	-1	-4	2	19974*	11
COCc1n[nH]c(=S)n1-c1cccc2ccccc12	2	1	3	5	23066*	2
O=C(O)c1ccc([N+](=O)[O-])c2c1C(=O)c1ccccc1C2=O	?	-7	-49	?	20562*	2
O=C(Nc1cccc(-c2cn3cccnc3n2)c1)Nc1ccccc1F	0	10	-3	0	3212	15
CC(C)OC(=O)CSc1nnc(-c2cnccn2)n1-c1ccc(Cl)cc1	?	-2	-4	-7	21757*	5
COc1cc(OC)cc(-c2nnc(SCc3cccc(C(=O)O)c3)o2)c1	2	0	0	1	22846*	6
CN(C)C(CNC(=O)Cc1cccc(C(F)(F)F)c1)c1ccccc1 (stereo not drawn)	0	3	6	-6	3716	-2
O=C(COC(=O)[C@H](Cc1ccccc1)NC(=O)c1cccs1)NC1CCCCC1	0	0	-1	-2	2648	-4
COCCNC(=O)CSc1nc2cc3c(cc2c(=O)n1CCCC(=O)NCCc1ccc(OC)c(OC)c1)OCO3	0	-7	6	-4	3672	-2
O=C(CCCN1C(=O)/C(=C/c2ccccc2Cl)SC1=S)NNC(=O)c1ccccc1Cl	-1	0	0	2	2061	2
O=c1[nH]c(=O)n(Cc2ccco2)c2c1C(C(F)(F)F)(C(F)(F)F)N=C(CCC1CCCCC1)N2	4	2	-4	-11	?	5
Cc1ccc(NC(CC(=O)c2ccccc2)C(=O)O)cc1Cl (stereo not drawn)	1	1	0	3	4785	14
Cc1nc(Nc2ncc3c(n2)CC(C)(C)CC3=O)nc2ccccc12	-2	-1	-10	-6	4797	10
Cc1ccc(CNC(=S)NCc2ccncc2)cc1	0	0	-6	1	4344	-7
SMILES	BoNT-A LC inh2	Mtb FBA inh	Anthrax LF prot	BoNT-F LC inh	Bead autofluor	GDH-TPI counter
Cc1oc2c(C)c(O)ccc2c(=O)c1-c1ccc2ccccc2n1	2	-4	1	2	19935*	9
Cc1nn(-c2ccccc2)c(Cl)c1/C=N/Nc1ccc(S(=O)(=O)Nc2ccccc2C(=O)O)cc1[N+](=O)[O-]	?	-6	-2	2	15380	47*
CCCn1nnc(NC(=S)NC(=O)c2ccc(-c3ccc(Br)cc3)o2)n1	0	4	-24	?	4084	35*
CC(C)(C)C(=O)Nc1ccc(C(=O)Nc2cccnc2)cc1	-2	-2	-3	0	23774*	-15
COCc1nnc(NS(=O)(=O)c2c(C)cc(C)cc2C)s1	0	-5	0	0	23383*	1
Cc1cccc(CS(=O)(=O)c2cn(CC(=O)N3CCOCC3)c3ccccc23)c1	1	3	-2	-3	5975	12
O=C(N/N=C/c1sc(=O)n(-c2ccccc2)c1Cl)c1ccccc1	0	-4	-1	-2	2614	31*
NC(N)=S	-3	-1	-9	-54	4990	0
CCCN(CC(=O)Nc1ccccc1C)C(=O)/C=C/c1ccc(OCC)c(OC)c1	-1	13	0	-4	3165	34*
CCCCn1c(SCC(=O)Nc2nnc(C)s2)nc2c1c(=O)n(C)c(=O)n2C	?	-2	2	2	22970*	1
